# Experimental data taken from PubChem BioAssay (EPA / NIEHS).
# Inconclusive results are not listed. The source holds several records for some structures; these can differ, active in one and inactive in another. The source made the active and inactive calls. The calls were made as follows: active = hit-call score of the fitted dose curve at least 0.9, where 1 is the maximum; inconclusive = response in the unintended direction; inactive = score below 0.9.
# Molecular target: Nuclear receptor subfamily 1 group I member 2 (Homo sapiens) (UniProt O75469)
# Test: ATG_PXR_TRANS: Attagene TRANS-FACTORIAL HepG2 Assay for human Pregnane X Receptor (PXR) (AID 2283008)
# Summary of the method: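 HepG2 cells transiently transfected with GAL4-UAS reporter units and PXR-Gal4 chimera, exposed 24 h. Reporter mRNA quantified by RT-PCR, fluorescent labelling, HpaI digestion and capillary electrophoresis; gain of signal vs DMSO.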
# Sequence of Nuclear receptor subfamily 1 group I member 2 (Homo sapiens) (O75469 whole entry, looked up): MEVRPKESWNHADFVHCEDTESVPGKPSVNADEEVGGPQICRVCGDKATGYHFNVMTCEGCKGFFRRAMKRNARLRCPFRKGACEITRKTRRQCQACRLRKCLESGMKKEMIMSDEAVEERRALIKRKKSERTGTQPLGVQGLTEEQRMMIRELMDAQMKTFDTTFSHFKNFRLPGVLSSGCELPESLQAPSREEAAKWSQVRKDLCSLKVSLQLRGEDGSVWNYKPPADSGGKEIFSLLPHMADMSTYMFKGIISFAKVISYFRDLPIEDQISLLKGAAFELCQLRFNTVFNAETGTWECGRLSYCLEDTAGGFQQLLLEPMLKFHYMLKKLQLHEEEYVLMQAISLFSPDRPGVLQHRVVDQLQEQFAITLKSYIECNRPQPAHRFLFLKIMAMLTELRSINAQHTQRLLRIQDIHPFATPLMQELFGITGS
SMILES,AC50,outcome
Cc1cc(C(C)(C)C)c(O)c(C(C)(C)C)c1,27.3 µM (active),inactive
CCOC=O,–,inactive
C=C(c1ccc(C(=O)O)cc1)c1cc2c(cc1C)C(C)(C)CCC2(C)C,–,inactive
CCOC=C(C(=O)OCC)C(=O)OCC,–,inactive
Nc1cc(Cl)c(-c2cc(Cl)c(N)cc2Cl)cc1Cl,4.7 µM (active),–
CCC(=O)O,–,inactive
CNNCc1ccc(C(=O)NC(C)C)cc1,–,inactive
O=S(=O)(c1ccc(OCc2ccccc2)cc1)c1ccccc1O,3.73 µM (active),–
CCO[Si](C)(C)OCC,–,inactive
O=c1cc(-c2ccccc2)oc2ccc3ccccc3c12,5.62 µM (active),inactive
O=C(c1cc(O)c(O)c(O)c1)c1ccc(O)c(O)c1O,–,inactive
CCc1ccccc1O,15.7 µM (active),–
CCC(=O)C=Cc1ccc(OC)cc1,–,inactive
O=CC(F)(F)C(F)(F)C(F)(F)F,–,inactive
CCCCCC(C)OC(=O)COc1ccc(Cl)c2cccnc12 (stereo unspecified),–,inactive
O=C(OC(=O)C(F)(F)C(F)(F)F)C(F)(F)C(F)(F)F,–,inactive

SMILES,AC50,outcome
CCc1cccc(CC)c1N(COC)C(=O)CS(=O)(=O)O,7.05 µM (active),–
CCC1CO1 (stereo unspecified),–,inactive
O=C1Cc2ccccc2N1c1c(Cl)cccc1Cl,0.517 µM (active),–
O=C(Nc1ccc(Cl)c(Cl)c1)c1cc(Cl)cc(Cl)c1O,2.74 µM (active),–
CCCCCCc1ccc(N)cc1,–,inactive
CCCCCCOC(=O)c1ccc(O)cc1,25.6 µM (active),–
CCCCCCCCCCCC[N+](C)(C)CCCCCCCCCCCC,–,inactive
CCCCCCC(C)(C)C(=O)O,–,inactive
CCCCc1ccc2ccccc2c1S(=O)(=O)O,2.67 µM (active),–
C=CC(=O)OCCC(F)(F)C(F)(F)C(F)(F)C(F)(F)C(F)(F)C(F)(F)F,–,inactive
O=C(Nc1cccc([N+](=O)[O-])c1)c1cc2ccccc2cc1O,8.27 µM (active),–
Cc1cncc(C)c1,–,inactive
Cc1cc(=O)oc2cc(O)ccc12,12 µM (active),inactive
CCCCCCCCCCCC[N+](C)(C)Cc1ccccc1,–,inactive
NNc1nc(-c2ccc([N+](=O)[O-])cc2)cs1,–,inactive

# Molecular target: human Retinoic Acid Receptor gamma (RARg), RARG (gene 5916) (UniProt P13631)
# Test: ATG_RARg_TRANS: Attagene TRANS-FACTORIAL HepG2 Assay for human Retinoic Acid Receptor gamma (RARg) (AID 2283009);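 as to AC50: AC50 is for reporter induction above DMSO meaning RARg activation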
# Summary of the method: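 HepG2, RARg-GAL4 TRANS system, 24 h exposure; reporter mRNA by RT-PCR + CE fluorescence; increase over DMSO.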
# Sequence of human Retinoic Acid Receptor gamma (RARg), RARG (gene 5916) (P13631 whole entry, looked up): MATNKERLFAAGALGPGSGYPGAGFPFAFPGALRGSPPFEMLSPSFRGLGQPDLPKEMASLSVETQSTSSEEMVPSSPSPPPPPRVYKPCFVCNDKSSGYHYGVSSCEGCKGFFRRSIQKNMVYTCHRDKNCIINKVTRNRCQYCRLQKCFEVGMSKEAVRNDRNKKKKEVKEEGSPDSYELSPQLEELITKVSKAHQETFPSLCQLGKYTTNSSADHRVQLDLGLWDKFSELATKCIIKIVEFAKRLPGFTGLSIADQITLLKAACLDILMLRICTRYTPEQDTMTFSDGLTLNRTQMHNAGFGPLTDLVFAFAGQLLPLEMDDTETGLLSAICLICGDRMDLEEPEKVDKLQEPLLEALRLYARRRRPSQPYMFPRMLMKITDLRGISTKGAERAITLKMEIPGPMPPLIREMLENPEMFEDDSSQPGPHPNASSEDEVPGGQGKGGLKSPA
SMILES,outcome,AC50
CCOC=O,inactive,–
CCOC=C(C(=O)OCC)C(=O)OCC,inactive,–
O=C(c1cc(O)c(O)c(O)c1)c1ccc(O)c(O)c1O,inactive,–
CCc1ccccc1O,inactive,–
CCCCCC(C)OC(=O)COc1ccc(Cl)c2cccnc12 (stereo unspecified),inactive,–
O=C(OC(=O)C(F)(F)C(F)(F)F)C(F)(F)C(F)(F)F,inactive,–
OCC1CCC(CO)CC1 (stereo unspecified),inactive,–
CCc1cccc(CC)c1N(COC)C(=O)CS(=O)(=O)O,inactive,–
O=C(Nc1ccc(Cl)c(Cl)c1)c1cc(Cl)cc(Cl)c1O,inactive,–
FC(F)(F)C1(F)C(F)(F)C(F)(F)C(F)(F)C(F)(C(F)(F)F)C1(F)F (stereo unspecified),inactive,–
CCCCCCOC(=O)c1ccc(O)cc1,inactive,–
CCCCCCCCCCCC[N+](C)(C)CCCCCCCCCCCC,–,27.3 µM (active)
CCCCCCC(C)(C)C(=O)O,inactive,–
CCCCc1ccc2ccccc2c1S(=O)(=O)O,inactive,–
O=C(Nc1cccc([N+](=O)[O-])c1)c1cc2ccccc2cc1O,inactive,–
CCCCCCCCCCCC[N+](C)(C)Cc1ccccc1,–,155 µM (active)
NNc1nc(-c2ccc([N+](=O)[O-])cc2)cs1,inactive,–

# Molecular target: human RAR-related Orphan Receptor beta (RORb), RORB (gene 6096) (UniProt Q92753)
# Test: ATG_RORb_TRANS: Attagene TRANS-FACTORIAL HepG2 Assay for human RAR-related Orphan Receptor beta (RORb) (AID 2283010)
# Summary of the method: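 In this TRANS-format test, human HepG2 cells express chimeric NR-Gal4 fusion proteins driving GAL4-UAS reporters. After 24 h dosing, reporter transcripts are measured by fluorescent RT-PCR/capillary electrophoresis, with DMSO as negative control.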
# Sequence of human RAR-related Orphan Receptor beta (RORb), RORB (gene 6096) (Q92753 whole entry, looked up): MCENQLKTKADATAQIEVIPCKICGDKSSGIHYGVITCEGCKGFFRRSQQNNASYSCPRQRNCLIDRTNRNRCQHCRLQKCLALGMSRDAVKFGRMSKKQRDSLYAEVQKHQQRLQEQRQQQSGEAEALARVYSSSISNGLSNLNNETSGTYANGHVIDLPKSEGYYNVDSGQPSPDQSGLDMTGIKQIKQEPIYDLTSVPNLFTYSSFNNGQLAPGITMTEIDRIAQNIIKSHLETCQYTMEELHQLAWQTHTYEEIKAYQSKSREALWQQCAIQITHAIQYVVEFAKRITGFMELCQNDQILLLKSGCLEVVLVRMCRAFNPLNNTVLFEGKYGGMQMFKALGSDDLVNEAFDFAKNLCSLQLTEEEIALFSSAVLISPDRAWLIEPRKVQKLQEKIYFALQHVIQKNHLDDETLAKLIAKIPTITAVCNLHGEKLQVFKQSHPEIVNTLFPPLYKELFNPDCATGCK
row,SMILES,outcome
1,Nc1cc(Cl)c(-c2cc(Cl)c(N)cc2Cl)cc1Cl,inactive
2,CNNCc1ccc(C(=O)NC(C)C)cc1,inactive
3,O=c1cc(-c2ccccc2)oc2ccc3ccccc3c12,inactive
4,O=C(c1cc(O)c(O)c(O)c1)c1ccc(O)c(O)c1O,inactive
5,O=CC(F)(F)C(F)(F)C(F)(F)F,inactive
6,CCC1CO1 (stereo unspecified),inactive
7,O=C(Nc1ccc(Cl)c(Cl)c1)c1cc(Cl)cc(Cl)c1O,inactive
8,CCCCCCCCCCCC[N+](C)(C)CCCCCCCCCCCC,inactive
9,CCCCc1ccc2ccccc2c1S(=O)(=O)O,inactive
10,C=CC(=O)OCCC(F)(F)C(F)(F)C(F)(F)C(F)(F)C(F)(F)C(F)(F)F,inactive
11,O=C(Nc1cccc([N+](=O)[O-])c1)c1cc2ccccc2cc1O,inactive
12,Cc1cc(=O)oc2cc(O)ccc12,inactive
13,CCCCCCCCCCCC[N+](C)(C)Cc1ccccc1,inactive

# Molecular target: human RAR-related Orphan Receptor gamma (RORg), RORC (gene 6097) (UniProt P51449)
# Test: ATG_RORg_TRANS: Attagene TRANS-FACTORIAL HepG2 Assay for human RAR-related Orphan Receptor gamma (RORg) (AID 2283011)
# Summary of the method: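 Activity is scored as increase in GAL4-UAS reporter mRNA over DMSO, detected by fluorescent RT-PCR and capillary electrophoresis in HepG2 cells transiently expressing a RORg-Gal4 chimera, 24 h after dosing.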
# Sequence of human RAR-related Orphan Receptor gamma (RORg), RORC (gene 6097) (P51449 whole entry, looked up): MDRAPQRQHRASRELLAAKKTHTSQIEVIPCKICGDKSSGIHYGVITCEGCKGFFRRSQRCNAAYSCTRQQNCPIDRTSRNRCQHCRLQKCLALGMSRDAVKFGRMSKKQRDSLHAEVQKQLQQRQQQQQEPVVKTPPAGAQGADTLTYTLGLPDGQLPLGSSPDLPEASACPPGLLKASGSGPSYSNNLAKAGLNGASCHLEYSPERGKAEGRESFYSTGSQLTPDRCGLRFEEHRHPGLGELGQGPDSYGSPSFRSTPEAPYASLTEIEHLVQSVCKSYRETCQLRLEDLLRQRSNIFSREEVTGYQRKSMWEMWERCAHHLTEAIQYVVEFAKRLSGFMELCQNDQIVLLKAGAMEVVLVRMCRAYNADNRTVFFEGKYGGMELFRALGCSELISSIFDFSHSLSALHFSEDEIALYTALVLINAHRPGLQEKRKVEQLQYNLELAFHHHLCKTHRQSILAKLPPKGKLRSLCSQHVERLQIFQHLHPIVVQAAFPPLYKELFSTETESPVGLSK
row,SMILES,outcome
1,CCOC=O,inactive
2,CCC(=O)O,inactive
3,CCO[Si](CCC1CCC2OC2C1)(OCC)OCC (stereo unspecified),inactive
4,O=c1cc(-c2ccccc2)oc2ccc3ccccc3c12,inactive
5,O=C(c1cc(O)c(O)c(O)c1)c1ccc(O)c(O)c1O,inactive
6,O=C(OC(=O)C(F)(F)C(F)(F)F)C(F)(F)C(F)(F)F,inactive
7,Cc1ccccc1OCC(=O)O,inactive
8,CCC1CO1 (stereo unspecified),inactive
9,O=C(Nc1ccc(Cl)c(Cl)c1)c1cc(Cl)cc(Cl)c1O,inactive
10,CCCCCCC(C)(C)C(=O)O,inactive
11,CCCCc1ccc2ccccc2c1S(=O)(=O)O,inactive
12,C=CC(=O)OCCC(F)(F)C(F)(F)C(F)(F)C(F)(F)C(F)(F)C(F)(F)F,inactive
